Source: PubChem BioAssay AID1159580 (chemical genetic matrix, 2015)
Out of some 5,500 compounds screened, about 2,000 (36%) were called active. Another 18% or so got no clear call; they are omitted. Cut-off read from the data, not from the text of the source: active = normalized growth mostly below about 0.91 (no sharp cut-off); inconclusive = no clear call, values can overlap the other calls; inactive = mostly above about 0.92. This is one part of the list.

Experiment: chemical genetic growth profiling, strain panel (AID 1159580);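 note: tested at 20 µM; growth read once vehicle control cultures reached saturation at 30 °C; 1 = growth at the plate median or of vehicle wells; lower values mean less growth of the strain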
Conditions: growth OD
[1] = S. cerevisiae deletion strains, locus YAL013W, strain DEP1, hits give low values
[2] = S. cerevisiae deletion strains, locus YBR229C, strain ROT2, hits give low values
[3] = S. cerevisiae deletion strains, locus YDL101C, strain DUN1, hits give low values
[4] = S. cerevisiae deletion strains, locus YDR150W, strain NUM1, hits give low values
[5] = S. cerevisiae deletion strains, locus YEL061C, strain CIN8, hits give low values
[6] = S. cerevisiae deletion strains, locus YGR078C, strain PAC10, hits give low values
[7] = S. cerevisiae deletion strains, locus YHR030C, strain SLT2, hits give low values
[8] = S. cerevisiae deletion strains, locus YHR087W, strain rtc3, hits give low values
[9] = S. cerevisiae deletion strains, locus YJR043C, strain POL32, hits give low values
[10] = S. cerevisiae deletion strains, locus YJR075W, strain HOC1, hits give low values
[11] = S. cerevisiae deletion strains, locus YLR039C, strain RIC1, hits give low values
[12] = S. cerevisiae deletion strains, locus YLR058C, strain SHM2 (second series), hits give low values
[13] = S. cerevisiae deletion strains, locus YLR085C, strain ARP6, hits give low values
[14] = S. cerevisiae deletion strains, locus YLR262C, strain YPT6, hits give low values
[15] = S. cerevisiae deletion strains, locus YML094W, strain GIM5, hits give low values
[16] = S. cerevisiae deletion strains, locus YMR219W, strain ESC1, hits give low values
[17] = S. cerevisiae deletion strains, locus YMR263W, strain SAP30, hits give low values
[18] = S. cerevisiae deletion strains, locus YMR307W, strain GAS1, hits give low values
[19] = S. cerevisiae deletion strains, locus YNL153C, strain GIM3, hits give low values
[20] = S. cerevisiae deletion strains, locus YNL298W, strain CLA4 (second series), hits give low values
[21] = S. cerevisiae deletion strains, locus YNL322C, strain KRE1, hits give low values
[22] = S. cerevisiae deletion strains, locus YNR030W, strain Alg12, hits give low values
[23] = S. cerevisiae deletion strains, locus YOL006C, strain TOP1, hits give low values
[24] = S. cerevisiae deletion strains, locus YPL055C, strain LGE1, hits give low values
[25] = S. cerevisiae deletion strains, locus YPL241C, strain CIN2, hits give low values
[26] = S. cerevisiae deletion strains, locus YPR135W, strain CTF4, hits give low values

Measured: normalized growth

N#CCOc1ccc(Cl)cc1Cl
inactive: [1] 0.99 | [2] 0.97 | [3] 0.976 | [4] 0.95 | [5] 0.99 | [6] 0.965 | [7] 0.95 | [8] 0.977 | [9] 0.975 | [10] 0.915 | [11] 1.07 | [12] 0.954 | [13] 1 | [14] 1.01 | [15] 0.983 | [16] 0.955 | [17] 0.987 | [18] 1.06 | [19] 0.997 | [20] 1.02 | [21] 0.96 | [22] 0.997 | [23] 1.06 | [24] 1.12 | [25] 0.985 | [26] 0.968

Cc1cccc(C)c1NC(=O)C(C)Oc1ccc(Cl)cc1Cl (stereo not given)
inactive: [1] 1.01 | [2] 1 | [3] 1.01 | [4] 1.02 | [5] 0.996 | [6] 1 | [7] 0.989 | [8] 1.01 | S. cerevisiae deletion strains, locus YJL187C, strain SWE1, hits give low values 1.01 | [9] 1 | [10] 0.998 | S. cerevisiae deletion strains, locus YKL190W, strain CNB1, hits give low values 0.999 | [11] 0.961 | [12] 0.997 | [13] 1.02 | [14] 0.963 | [15] 1.09 | [16] 1.01 | [17] 1 | [18] 0.929 | [19] 1.02 | [20] 1.02 | [21] 1 | [22] 1.01 | [23] 1.04 | [24] 1.04 | [25] 1.05 | [26] 1.01 | S. cerevisiae strains, strain wild type, hits give low values 0.995
